40 molecules from PubChem BioAssay (NCI) can be followed below.

Each structure is given as a SMILES string. About 83,000 compounds went through this panel and 20% of them were active in at least one assay; those are over-represented in the sample as a whole.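 96-well plates, one dose, 48 hours. Percent growth reported; active if below 10.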 A number with no mark means an inactive call. Activity calls are given as the source filed them.

This experiment relates to SN12C renal. Description: NCI-60 one-dose screen, 48 h (100 = growth as untreated, 0 = no growth, -100 = all killed). The conditions noted are these: 10 µM unless noted. The protocol: Growth inhibition of the SN12C human tumor cell line is measured as a screen for anti-cancer activity. Cells are grown in 96 well plates and exposed to the test compound for 48 hours. Compounds are tested at a single concentration, which is 10^-5 M for most compounds. The reported endpoint is percent growth (GI% or GIPRCNT), where numbers from 0 - 100% represent growth inhibition, and numbers from -100% - 0 represent cell death. For example, a value of 40 represents 60% growth inhibition. A value of 0 means no net growth occurred over the course of the experiment. A value of -40 indicates 40% of cells at the beginning of the experiment died by the end of the experiment. A value of -100 means all cells are dead at the end of the experiment.
NCI-60 Human Tumor Cell Lines Screen was performed using the standard one-dose NCI protocol, which is described in more detail at https://dtp.cancer.gov/discovery_development/nci-60/default.htm.
Compounds with GIPRCNT values below 10 were considered active. Activity score was based on GIPRCNT using the following formula: […]
Score is 0 for GIPRCNT values of 100 or above, 50 for GIPRCNT values of 0, and 100 for GIPRCNT values of -100.
`N=C(N)c1ccc(-c2ccc(-c3ccc(F)cc3)s2)s1`: the growth was -50% (active). On to `O=C(NCc1ccccc1O)c1cccc2ccccc12`, for which the growth was 64.9%. Take `CNC(=O)c1c(NC(=O)c2ccc(C(C)(C)C)cc2)sc2c(CN(C)C)c(O)ccc12`: the growth is 4.62% (active). Take `Cn1cc(-c2csc(-c3cn(C(=O)OC(C)(C)C)c4ccccc34)n2)c2ccnc(Cl)c21`: the growth was 55.1%. Take `O=C(Nc1ccccc1O)c1ccccc1Nc1ccnc(C(F)(F)F)c1`: the growth is 87.3%.

Take `C#CC#CC#CC#CC#CC#CC#CC#CC[C@H]1OC[C@@H](COC(=O)O[C@@H](C(=O)O[C@H]2C[C@@]3(O)[C@@H](OC(=O)c4ccccc4)[C@@H]4[C@]5(OC(C)=O)CO[C@@H]5C[C@H](O)[C@@]4(C)C(=O)[C@H](OC(C)=O)C(=C2C)C3(C)C)[C@@H](NC(=O)c2ccccc2)c2ccccc2)O1`: the growth was 50.2%.

`C#CCOc1cccc(-c2ncc3cc(NC(=O)CCl)ccc3n2)c1`: the growth was -42.5% (active). `CCCCCCCC/C=C\CCCCCCCCOc1ccccc1CC(=O)NCC[N+]1(C)CCCCC1`: the growth was 43.2%. Then `Cc1nc2sc(C(=O)Nc3ccccc3)c(N)c2cc1C(=O)/C=C/c1ccccc1`, with -27.1% (active); and `COc1ncc2cc1NS(=O)(=O)c1cccc(c1)C(=O)NCC1=CC=C(S1)c1ncnc3c1SC2=C3C`, with 5.73% (active). Take `CCn1cc(C(=O)N/N=C/c2ccc(Br)cc2)c(=O)c2cc(F)c(N3CCNC(C)C3)c(F)c21` (stereo not given): the growth was 52.2%. On to `COc1ccc(C2=Nc3c/c(=C\c4c(O)[nH]c5cc(Cl)ccc45)ccc3=N2)cc1`, for which the growth was 96.5%. For the molecule `N=C(N)SCc1cccc2c(CSC(=N)N)cccc12`, the growth is 94%. For `O=C(CBr)CN1C(=O)c2ccccc2C1=O`, the growth was 109%.

Take `CCOC(=O)c1c(C)c2c(n1C)CSc1cc(S(=O)(=O)c3ccccc3)c(=O)[nH]c1-2`: the growth was 24.8% [100 µM].

Regarding `C=CCCC(=O)N1C=CC(=O)[C@H](O)[C@@H]1/C=C/c1ccccc1`, the growth was 42% [100 µM]. The value for `CCOC(=O)c1c(NC(=O)CSc2n[nH]c3nc4ccccc4n23)sc(CC)c1C` was 100%. With `N=C(N)c1ccc(-c2ccc(-c3ccc(Cl)cc3Cl)s2)cc1F`, the growth was -27.9% (active). Turning to `Cn1cc(C(=O)c2nc(-c3c[nH]c4ccc(Br)cc34)no2)c2cc(Br)ccc21`, the growth is 80.1%. The value for `Cc1ccc(C)c(-n2c(-c3ccc(Br)cc3)csc2=NC(=O)c2ccccc2F)c1` was 85.8%; that for `COc1ccc2cc(Cn3cc[n+](Cc4ccc5ccccc5c4)c3)ccc2c1` was 16.9%. As to `C=C1C(=O)O[C@H]2[C@H]1CC/C(COC(=O)NCc1ccc(Cn3c(=O)sn(-c4ccc(OC)cc4)c3=O)cc1)=C\CC[C@@]1(C)O[C@@H]21`, the growth is 65.2%. Then `C#CC#CC#CC#CC#CC#CC#CC#CCC1OCC(COC(=O)O[C@@H](C(=O)O[C@H]2C[C@@]3(O)[C@@H](OC(=O)c4ccccc4)[C@@H]4[C@]5(OC(C)=O)CO[C@@H]5C[C@H](O)[C@@]4(C)C(=O)[C@H](OC(C)=O)C(=C2C)C3(C)C)[C@@H](NC(=O)c2ccccc2)c2ccccc2)O1` (stereo not given in full), with 21.4%. The value for `c1ccc(CNc2ccc3nc(CCC4CCCCC4)[nH]c3c2)cc1` was 62.8%; that for `COc1cc2nc(Nc3cccc(F)c3)nc(Nc3cc(C)[nH]n3)c2cc1OC` was -94.3% [20 µM] (active); that for `COc1ccc(/C=C/C(=O)c2ccc(Nc3nc(Nc4ccc(F)cc4)nc(Nc4ccc(Cl)cc4)n3)cc2)cc1` was 112%. As to `CC(C)c1ccc(C(=O)Nc2sc3cc(O)ccc3c2C#N)cc1`, the growth is 34.2%. For `CC(C)C[C@@H](C(=O)N[C@H](C(=O)OC1CCCC1)c1ccccc1)[C@H](O)C(=O)NO`, the growth is 86.5%. Regarding `Cc1ccc(C)n1/C=C/n1c(C)ccc1C`, the growth is 118%.

For `O=C(c1ccc(F)c(Cl)c1)N1c2ccccc2Sc2ccccc21`, the growth was 99.2%. With `NC(=O)c1ccc(NC(=O)c2oc3ccccc3c2-c2cnn(-c3ccccc3)c2)cc1`, the growth was 14.7% [50 µM]. With `COc1ccc(NC(=O)c2cccc(C3CCc4c(cc(OC)c(OC)c4OC)O3)c2)cc1` (stereo not given), the growth was 31.4%. On to `O=C(CSc1nnc2sc(Nc3cccc(Cl)c3)nn12)c1ccc(F)cc1`, for which the growth is 98.9%. Regarding `O=C(CCCCCCCCC(=O)N/N=C\c1cc(Cl)ccc1O)N/N=C\c1cc(Cl)ccc1O`, the growth is 28.7%. Take `CCN(CC)CCCNCc1cc(-c2ccccc2)nc2cc(Cl)ccc12`: the growth is 38.2%. The value for `CCOC(=O)C1=C(c2ccccc2)N=c2s/c(=C/c3ccc(Br)cc3)c(=O)n2C1c1ccc(O)cc1` (stereo not given) was 85.2%; that for `CS(=O)(=O)Nc1cc(-c2ccc3ncnc(Nc4ccc5c(cnn5Cc5cccnc5)c4)c3c2)cnc1Cl` was 46.2%. Consider `CCOC(=O)c1c(NC(=O)c2ccc(C(C)(C)C)cc2)sc2cc(O)ccc12`, for which the growth was 99.6%. With `CC[C@@H](c1ccc2cc(OC)ccc2c1)C(C)(C)C(=O)F`, the growth was 105%.

Turning to `O=C(Cn1nnc2ccccc21)N/N=C/c1ccccc1F`, the growth is 83.9%.
